Laboratory results published in PubChem BioAssay (NCATS).
Where “and” joins values, the source holds several entries; their conditions need not be identical. Equal entries are not always repeated. Records with an inconclusive call do not appear. Calls of active or inactive are those of the source. The call rests on the fitted dose curve; in most records, active means well fitted inhibition curve with a large enough effect; inconclusive means small, poorly fitted or top-dose-only effect; inactive means flat fitted curve, though single readings scatter.

What was measured:
MCC-13 = experiment: qHTS assay to identify novel small-molecules to repurpose for Merkel cell carcinoma treatment (AID 1296009); conditions: MCC and control cell lines, CellTiter-Glo viability, 72 h; series mostly up to 46 µM
Procedure, shortened: (§1)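 Luminescence from CellTiter-Glo, read 10 min after addition at room temperature, reported viability following a 72 hr, 37 degree celsius treatment with NPC or MIPE compounds in titration; values normalized to plate controls.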

MCC-26 = experiment: as above; conditions: MCC and control cell lines, CellTiter-Glo viability, 72 h; series mostly up to 46 µM
Procedure, shortened: as §1

MKL-2 = experiment: as above; conditions: MCC and control cell lines, CellTiter-Glo viability, 72 h; series mostly up to 46 µM
Procedure, shortened: as §1

MKL-1 = experiment: as above; conditions: MCC and control cell lines, CellTiter-Glo viability, 72 h; series mostly up to 46 µM
Procedure, shortened: as §1

UISO = experiment: as above; conditions: MCC and control cell lines, CellTiter-Glo viability, 72 h; series mostly up to 46 µM
Procedure, shortened: as §1

WaGa = experiment: as above; conditions: MCC and control cell lines, CellTiter-Glo viability, 72 h; series mostly up to 46 µM
Procedure, shortened: as §1

NIH3T3 [1] = experiment: Cytotoxic Profiling of Annotated Libraries Using Quantitative High-Throughput Screening (AID 1296008); conditions: Five cell lines viability, CellTiter-Glo ATP luminescence, 48-72 h; max response: active compounds read low
Procedure, shortened: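 Compounds were pin-transferred onto cells and incubated 48 or 72 hr at 37 degree Celsius, 95% humidity. CellTiter-Glo was added, plates sat 10 min at room temperature, then ATP-coupled luminescence was imaged as the viability read-out.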

HEK293T = experiment: qHTS assay to identify novel small-molecules to repurpose for Merkel cell carcinoma treatment (AID 1296009); conditions: MCC and control cell lines, CellTiter-Glo viability, 72 h; at 44.8 µM (top of the series) unless noted
Procedure, shortened: as §1

NIH3T3 [2] = experiment: as above; conditions: MCC and control cell lines, CellTiter-Glo viability, 72 h; at 44.8 µM (top of the series) unless noted
Procedure, shortened: as §1

HACAT = experiment: as above; conditions: MCC and control cell lines, CellTiter-Glo viability, 72 h; at 44.8 µM (top of the series) unless noted
Procedure, shortened: as §1
Further: nearly all actives have a fitted effect of over 60% in size.
On the % scale 0 is the no-effect control and ±100 the full control effect; potency means the concentration at half of the fitted maximal effect.

COC(=O)C1=C(C)NC(C)=C(C(=O)OC)C1c1ccccc1[N+](=O)[O-]
inactive: Potency (MCC-13) | Potency (MCC-26)
active: Potency (MKL-2) 23.7 µM

CN(C)CCOC(C)(c1ccccc1)c1ccccn1 (stereo not given)
inactive: Potency (MCC-13) | Potency (MCC-26) | Potency (MKL-1) | Potency (MKL-2) | Potency (UISO) | Potency (WaGa)

CC(CN(C)C)CN1c2ccccc2CCc2ccccc21 (stereo not given)
inactive: max response (NIH3T3 [1]) 4.54% | Potency (MCC-13) | Potency (MCC-26) | Potency (MKL-1) | Potency (UISO) | Potency (WaGa)

CCN(CC)C(C)CN1c2ccccc2Sc2ccccc21 (stereo not given)
inactive: outcome (HEK293T) | Potency (MCC-13) | Potency (MCC-26) | Potency (MKL-1) | Potency (MKL-2) | outcome (NIH3T3 [2]) | Potency (UISO) | Potency (WaGa)

C[C@]12C[C@H](O)[C@H]3[C@@H](CCC4=CC(=O)CC[C@@]43C)[C@@H]1CC[C@@H]2C(=O)CO
inactive: outcome (HEK293T) | Potency (MCC-13) | Potency (MCC-26) | Potency (MKL-1) | Potency (MKL-2) | Potency (UISO) | Potency (WaGa)

CNCC(O)c1ccc(O)c(O)c1 (stereo not given)
inactive: max response (NIH3T3 [1]) -1.98%
active: Potency (MKL-1) 16.8 µM | Potency (MKL-2) 13.3 µM | Potency (UISO) 16.8 µM

COc1ccc2cc1Oc1ccc(cc1)C[C@H]1c3c(cc4c(c3Oc3cc5c(cc3OC)CCN(C)[C@@H]5C2)OCO4)CCN1C
inactive: outcome (HACAT) | Potency (MCC-13) | Potency (MCC-26)
active: Potency (MKL-1) 23.7 µM | Potency (MKL-2) 3.35 µM | Potency (WaGa) 18.8 µM

COCCOC(=O)C1=C(C)NC(C)=C(C(=O)OC/C=C/c2ccccc2)C1c1cccc([N+](=O)[O-])c1 (stereo not given)
inactive: Potency (MCC-26)
active: Potency (MKL-1) 21.1 µM

OCc1cc(C(O)CNCCCCCCOCCCCc2ccccc2)ccc1O (stereo not given)
inactive: max response (NIH3T3 [1]) -10.4% | Potency (MCC-13) | Potency (MCC-26) | Potency (MKL-1) | Potency (WaGa)

O=C1NC(=O)[C@@]2(CCOc3ccc(F)cc32)N1
inactive: outcome (HEK293T) | Potency (MCC-13) | Potency (MCC-26) | Potency (MKL-1) | Potency (MKL-2) | Potency (UISO) | Potency (WaGa)

CN(C)CCCN1c2ccccc2Sc2ccc(Cl)cc21
active: Potency (MKL-1) 23.7 µM | Potency (WaGa) 26.6 µM

CN1[C@@H]2CC(OC(=O)[C@H](CO)c3ccccc3)C[C@H]1[C@@H]1O[C@@H]12 (stereo not given in full)
inactive: outcome (HEK293T) | Potency (MCC-13) | Potency (MCC-26) | Potency (MKL-1)

CCN(CC)CCCC(C)Nc1c2ccc(Cl)cc2nc2ccc(OC)cc12 (stereo not given)
active: Potency (MCC-13) 23.7 µM | Potency (MKL-1) 15 µM | Potency (MKL-2) 3.35 µM | Potency (WaGa) 26.6 µM

[Cl][In]([Cl])[Cl]
inactive: max response (NIH3T3 [1]) -11.3% | Potency (MCC-26) | Potency (MKL-1) | Potency (MKL-2) | Potency (WaGa)

Cc1c(O)cccc1C(=O)N[C@@H](CSc1ccccc1)[C@H](O)CN1C[C@H]2CCCC[C@H]2C[C@H]1C(=O)NC(C)(C)C
inactive: Potency (MCC-26)

CNCCCC1c2ccccc2C=Cc2ccccc21
active: Potency (MKL-2) 21.1 µM
inactive: Potency (MCC-13) | Potency (MCC-26) | Potency (UISO)

CCCCc1ncc(/C=C(\Cc2cccs2)C(=O)O)n1Cc1ccc(C(=O)O)cc1
inactive: max response (NIH3T3 [1]) -1.7% | Potency (MCC-13) | Potency (MCC-26) | Potency (MKL-1) | Potency (MKL-2) | Potency (UISO) | Potency (WaGa)

CC(CN1c2ccccc2Sc2ccccc21)N(C)C (stereo not given)
inactive: Potency (MCC-13) | Potency (MCC-26) | Potency (MKL-1) | Potency (MKL-2)

CC(=O)O[C@@]12CO[C@@H]1C[C@H](O)[C@@]1(C)C(=O)[C@H](O)C3=C(C)[C@@H](OC(=O)[C@H](O)[C@@H](NC(=O)OC(C)(C)C)c4ccccc4)C[C@@](O)([C@@H](OC(=O)c4ccccc4)[C@H]21)C3(C)C
inactive: Potency (MKL-2)
active: Potency (NIH3T3 [1]) 0.0084 µM

CCN(CC)CCSC(=O)C(c1ccccc1)c1ccccc1
inactive: max response (NIH3T3 [1]) -1.72% | Potency (MCC-13) | Potency (MCC-26) | Potency (MKL-1) | Potency (UISO)

CCN(CC)CCNC(=O)c1c(C)[nH]c(/C=C2\C(=O)Nc3ccc(F)cc32)c1C
active: Potency (MCC-13) 23.7 µM | Potency (MKL-1) 2.99 µM | Potency (MKL-2) 2.99 µM | Potency (UISO) 11.9 µM | Potency (WaGa) 11.9 µM
inactive: max response (NIH3T3 [1]) -10.6%

CC(=O)Oc1ccc(C2(c3ccc(OC(C)=O)cc3)C(=O)Nc3ccccc32)cc1
inactive: max response (NIH3T3 [1]) -14.8% | Potency (MCC-13) | Potency (MCC-26) | Potency (MKL-1) | Potency (MKL-2) | Potency (WaGa)

CC(=O)c1ccc2c(c1)N(CCCN(C)C)c1ccccc1S2
active: Potency (WaGa) 26.6 µM
inactive: max response (NIH3T3 [1]) 1.48% | Potency (MCC-13) | Potency (MCC-26) | Potency (MKL-1) | Potency (UISO)

CCCCN(CCCC)CC(O)c1cc(Cl)cc2c1-c1ccc(Cl)cc1/C2=C/c1ccc(Cl)cc1 (stereo not given)
inactive: Potency (MCC-13) | Potency (MCC-26) | Potency (WaGa)

Nc1ccc(S(=O)(=O)Nc2nccs2)cc1
inactive: max response (NIH3T3 [1]) 0.16% and -3.65% | Potency (MCC-13) | Potency (MCC-26) | Potency (MKL-1) | Potency (MKL-2) | Potency (UISO) | Potency (WaGa)

CC(C)c1c(C(=O)Nc2ccccc2)c(-c2ccccc2)c(-c2ccc(F)cc2)n1CC[C@@H](O)C[C@@H](O)CC(=O)O
inactive: max response (NIH3T3 [1]) -9.75% and 4.05%
active: Potency (MCC-13) 23.7 µM | Potency (MCC-26) 23.7 µM | Potency (MKL-1) 3.35 µM | Potency (MKL-2) 2.66 µM | Potency (UISO) 10.6 µM | Potency (WaGa) 7.5 µM

NC1[C@H]2CN(c3nc4c(cc3F)c(=O)c(C(=O)O)cn4-c3ccc(F)cc3F)C[C@@H]12 (stereo not given in full)
inactive: Potency (MCC-26)
active: Potency (NIH3T3 [1]) 16.8 µM | Potency (UISO) 26.6 µM | Potency (WaGa) 21.1 µM

Nc1ncnc2c1ncn2[C@@H]1O[C@H](CO)[C@@H](O)[C@H]1O
inactive: outcome (HACAT) | Potency (MCC-13) | Potency (MCC-26) | Potency (MKL-1) | Potency (UISO)

CC1=C(/C=C/C(C)=C/C=C/C(C)=C/C(=O)O)C(C)(C)CCC1
inactive: max response (NIH3T3 [1]) -0.598% | Potency (MCC-13) | Potency (MCC-26) | Potency (UISO)
